Source: PubChem (National Center for Advancing Translational Sciences (NCATS))
Nrf2 activator = Nrf2 pathway activation | 0.31% of 410,000 active | AREc32 ARE-luciferase reporter (MCF7-derived line), luminescence, 24 h | Potency, µM (titrated, usually from 46.1 µM), without a hit: at the highest dose activation, most hits filed as activators; also: % of control where 0% means no effect; nearly all actives have a fitted effect of over 65% in size
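Luminescent ARE reporter assay in AREc32_Fluc cells: overnight plating at 37 deg C, 24 hr compound incubation, Steady-Glo added, 30 min RT before reading.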
A549 viability = A549 cytotoxicity, counter-screen for Nrf2 inhibitors | AID 504648 | A549 ARE-Fluc cells, CellTiter-Fluor viability, 18-24 h | 0.16% of 390,000 active | Potency, µM (doses to about 46 µM), inactives show at the top dose activity change, negative = cytotoxicity, most hits filed as inhibitors; also: % is scaled to controls: 0 for no effect and ±100 for the full control effect
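A549 ARE-Fluc cells in 5% FBS OPTI-MEM, 5000 cells/well, rested 2 h then exposed to compounds in concentration-response for 18-24 h at 37 °C. Viability by CellTiter-Fluor fluorescence (Ex 405/Em 525) after 30 min; luciferase luminescence (BugLite, 15 min, RT) read afterwards.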
Nrf2 inh = blocks Nrf2 signaling; Potency, µM (series often up to 46 µM), inactives show top-dose activity change, negative = inhibition, usual class: inhibitors; 2.1% of 360,000 active; A549 ARE-Fluc reporter, luciferase luminescence, 18-24 h; also: % is scaled to controls: 0 for no effect and ±100 for the full control effect; nearly all actives have a fitted effect of over 60% in size
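Cells were seeded and rested 2 h, then exposed to compounds for 18-24 h. CellTiter-Fluor was read first as a viability measure. BugLite was added 15 min before the final luminescent read of ARE-luciferase activity in A549 cells.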
ELG1 repair inh = inhibitors of ELG1-dependent DNA repair in HEK293T cells; Potency, µM (top dose mostly 46.1 µM), for inactives: at the highest dose activity change, negative = inhibition, usual class: inhibitors; HEK293T ELG1-luciferase reporter, luminescence, 16 h; DNA damage induced by 5-fluorouridine; 2.3% of 330,000 active; also: % is scaled to controls: 0 for no effect and ±100 for the full control effect; nearly all actives have a fitted effect of over 55% in size
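DMSO vehicle served as the neutral condition. Each well held 2,000 cells given 5-fluorouridine plus compound; after 16 hr at 37 °C/5% CO2, ONE-Glo was added and luciferase measured 30 min later.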
IDH1 R132H inh = human IDH1 R132H inhibition; O75874; IDH1-R132H enzyme, NADPH consumption, diaphorase/resazurin fluorescence; Potency, µM (doses to about 76.6 µM), for inactives: at the top dose activity change, negative = inhibition, hits mostly inhibitors; 0.093% of 390,000 active; also: % is scaled to controls: 0 for no effect and ±100 for the full control effect; nearly all actives have a fitted effect of over 65% in size
Target sequence (O75874 whole entry R132H, stated change not applied): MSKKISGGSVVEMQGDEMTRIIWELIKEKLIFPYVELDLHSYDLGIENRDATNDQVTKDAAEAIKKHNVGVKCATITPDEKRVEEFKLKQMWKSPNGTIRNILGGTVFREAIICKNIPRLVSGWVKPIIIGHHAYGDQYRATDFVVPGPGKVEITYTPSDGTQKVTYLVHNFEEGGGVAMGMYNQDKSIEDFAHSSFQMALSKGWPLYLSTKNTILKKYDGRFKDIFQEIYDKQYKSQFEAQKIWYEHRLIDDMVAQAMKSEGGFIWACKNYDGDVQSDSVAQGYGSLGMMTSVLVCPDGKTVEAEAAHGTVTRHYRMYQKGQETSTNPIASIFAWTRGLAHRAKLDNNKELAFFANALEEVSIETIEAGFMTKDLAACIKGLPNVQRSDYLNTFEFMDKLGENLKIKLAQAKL
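IDH1-R132H (0.5 ug/mL) preincubated 30 min with compound, then NADPH (0.016 mM) and alpha-KG (2 mM) added; 80 min at RT, pH 7.5. Remaining NADPH coupled via diaphorase/resazurin to fluorescence (540/590 nm); concentration-response curves normalized to no-enzyme control.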
* = called active by the depositor; ? = inconclusive; . = no result given; ! = a repeat was not active. The list is not random: actives were taken first. Their share in the collection is about 3.8%. Calls follow the shape of the dose curve; as a rule, active = well fitted curve in the direction sought with a large enough effect; inconclusive = small, poorly fitted or top-dose-only effect, or another doubt; inactive = no such curve, though single readings can be large; an effect the other way counts as inactive or inconclusive. Potency is read from the fitted curve at half-maximal effect.

SMILES	Nrf2 activator	A549 viability	Nrf2 inh	ELG1 repair inh	IDH1 R132H inh
COc1cccc(/C=N/Nc2nc3ccccc3[nH]2)c1O	6.4%	7.4%	-11.9%	4.11µM*	0.3%
O=C(CN1CCN(S(=O)(=O)N2CCOCC2)CC1)Nc1cc(Cl)ccc1Cl	0.3%	-7.6%	?	20.6µM*	13.4%
COc1cccc(N2CC(O)Cn3c2nc2c3c(=O)n(CCCc3ccccc3)c(=O)n2C)c1 (stereo not drawn)	-0.6%	-4.5%	?	23.1µM*	0.0%
CCCCN(CC)c1nc(-c2ccncc2)nc2ccccc12	-0.8%	-0.1%	-0.6%	23.1µM*	-5.9%
NC(=O)c1cc2c3ccccc3ccn2c1-c1ccccc1	10µM*	-9.5%	12.4%	?	-4.2%
COc1cccc(C2C3=C(Nc4[nH]n(-c5ccccc5)c(=O)c42)c2ccccc2C3=O)c1 (stereo not drawn)	.	.	.	-11.6%	.
CCc1noc(C)c1C(=O)Nc1cc(S(=O)(=O)N2CCOCC2)ccc1OC(C)C	-0.9%	-1.0%	2.6%	-14.3%	1.8%
CCc1cc(C(=O)NC2CCCN(Cc3ccccc3F)C2)n(C)n1 (stereo not drawn)	0.2%	-8.8%	13µM*	?	-4.4%
O=C1C=C(c2cccc3c2Oc2ccccc2S3)C[C@@H](c2ccc(Cl)cc2)C1	-0.4%	-2.5%	-18.2%	20.6µM*	-2.9%
COc1ccccc1N(CC(=O)Nc1cc(S(=O)(=O)N(C)C)ccc1C)S(=O)(=O)c1cccs1	0.3%	-0.6%	2.0%	23.1µM*	8.1%
Cc1nn(C)c(C(=O)Nc2ccc(S(=O)(=O)NC34CC5CC(CC(C5)C3)C4)cc2)c1Br	-0.1%	?	14.6µM*	?	-0.1%
COc1ccccc1N(CC(=O)NCCSCc1ccc(C)cc1)S(=O)(=O)c1ccccc1	-1.2%	0.0%	?	16.4µM*	-0.6%
CCN(CC(=O)Nc1c(F)cccc1F)C(=O)c1cccc(S(=O)(=O)NCc2ccccc2)c1	1.7%	8.3%	14.9%	7.6%	5.8%
O=c1c2ccccc2ncn1CCCSc1ccccc1	4.2%	?	23.1µM*	22.0%	19.0%
Cc1ccc(C)c(NS(=O)(=O)c2cc(C(=O)NCCSC3CCCCC3)ccc2C)c1	0.7%	-29.5%	?	20.6µM*	-0.4%
O=C(Nc1cc(Cl)cc(Cl)c1)N1CCN(C(=O)C2CCCO2)CC1 (stereo not drawn)	0.5%	5.8%	16.4µM*	5.4%	1.9%
O=C(Nc1ccccn1)c1ccc(S(=O)(=O)c2ccc(Cl)cc2)cc1	2.7%	-12.2%	5.8µM*	?	2.2%
CCCn1c(-c2nonc2N)nc2ccccc21	-0.6%	-1.6%	-28.9%	16.4µM*	1.6%
CCc1ccc(NC(=O)c2ccc3c(=O)n4nc(Nc5ccccc5C)sc4nc3c2)cc1	0.4%	?	?	.	-9.6%
O=C(Nc1cccc(S(=O)(=O)NC2=NCCC2)c1)c1cc(-c2ccco2)nc2ccccc12	10µM*	?	2.8%	-26.3%	0.4%
Cc1ccc(C)n1-c1nnc(N2CCCC(C(=O)NCc3ccc(F)cc3)C2)s1 (stereo not drawn)	2.8%	-4.4%	-12.4%	.	0.0%
O=C(Nc1nc(-c2ccccn2)cs1)c1cccc(S(=O)(=O)N2CCOCC2)c1	0.7%	?	3.26µM*	3.9%	1.2%
COc1ccc(C(=O)Nc2cccc(NC(=O)c3cccs3)c2)cc1OC	7.5%	4.0%	19.0%	14.6µM*	-5.4%
O=C(O)c1cc(F)c(S(=O)(=O)N2CCN(S(=O)(=O)c3ccc4c(c3)OCCO4)CC2)cc1F	.	-2.9%	?	.	.
COc1ccc(NS(=O)(=O)c2ccc3[nH]c4c(c3c2)CCCCC4)cc1	-0.5%	?	16.4µM*	.	14.7%
SMILES	Nrf2 activator	A549 viability	Nrf2 inh	ELG1 repair inh	IDH1 R132H inh
O=C(NCc1ccccn1)c1ccc(COc2ccc(Cl)cc2)o1	3.7%	-0.9%	23.1µM*	-5.9%	-0.2%
COc1ccc2nc(NC(=O)c3ccccc3F)sc2c1	?	7.3%	1.3µM*	?	0.9%
CCC(C)n1nccc1NC(=O)C(C)OC(=O)c1cc2ccccc2[nH]1 (stereo not drawn)	0.3%	-5.6%	?	?	2.4%
COc1ccccc1C(=O)Oc1cc(N)n(S(=O)(=O)c2ccccc2)n1	1.5%	1.4%	8.8%	2.2%	-3.0%
C=CCn1c(SCc2ccc(C#N)cc2)nnc1-c1ccc(C)cc1	0.2%	3.0%	20.6µM*	6.0%	7.8%
NNc1ncnc2scc(-c3ccc(Cl)cc3)c12	3.3%	1.2%	-17.4%	-12.2%	3.4%
Cc1cc(NC(=O)CSc2nc3c(sc4ccccc43)c(=O)n2CCc2ccccc2)n[nH]1	-0.8%	-9.6%	-27.3%	?	-0.8%
O=C(CCCN1C(=O)C(c2ccccc2)Oc2cccnc21)Nc1ccc(Br)cc1F (stereo not drawn)	0.7%	11.8%	-23.2%	.	3.7%
CSc1ccc(CNC(=O)C(C)n2nc(C)c3c(C)n(-c4ccccc4)nc3c2=O)cc1 (stereo not drawn)	0.0%	7.4%	-15.7%	-3.2%	-11.7%
CCc1c(C)c2ccc(O)c(CN3CCN(c4cc(Cl)ccc4C)CC3)c2oc1=O	0.3%	12.8%	?	.	16.8%
COC(=O)C1=C(C)NC(C)=C(C(=O)OC)C1C(=O)OCc1nnc(-c2ccccc2Cl)o1	0.2%	-1.8%	-14.7%	?	-0.2%
O=C(Nc1cccc(Br)c1)c1ccc(CN2CCc3ccccc3C2)cc1	8.5%	-18.4%	8.2µM*	?	-1.9%
CC(C)(C)c1cc(C(=O)NN)n(Cc2ccc(F)cc2)n1	0.6%	-0.6%	-18.6%	0.0%	4.5%
COc1ccc(C(=O)CN2CCN(c3cc(C)nc4ccccc34)CC2)cc1	0.2%	-10.5%	-14.9%	8.2µM*	-1.6%
CC(C)C(=O)Nc1nnc(-c2ccco2)s1	10µM*	-6.6%	23.2%	?	3.8%
Cc1sc2ncnc(NCC3COc4ccccc4O3)c2c1C (stereo not drawn)	8.2%	-4.9%	?	?	8.2%
Cn1c(N)c(C(=O)COC(=O)C2(c3ccc(F)cc3)CCCC2)c(=O)n(C)c1=O	4.9%	-5.9%	?	-15.8%	2.1%
Cc1csc2nc(-c3cccc(NC(=O)c4ccccc4F)c3)cn12	2.5%	10.5%	.	.	8.9%
Cc1nc2ccccc2c2c(N)c3ccccc3n12	3.9%	-10.0%	8.2%	25.9µM*	-16.5%
COc1c(Cl)cc(Cl)cc1C(=O)Nc1ccc(NC(=O)c2cccs2)cc1	-1.1%	-15.4%	10.3µM*	?	-1.0%
CC1CCCCN1S(=O)(=O)c1ccc(C(=O)Nc2ccccc2-c2nc3ccccc3[nH]2)cc1 (stereo not drawn)	-0.1%	-27.0%	23.1µM*	?	-3.5%
